# Values joined by “and” are separate entries in the source; they are usually repeats but may differ in a detail not shown here. Identical values can stand only once. The panel holds about 83,000 compounds, 20% with a hit somewhere; the sample as a whole holds those more often.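 Plates (96-well) were seeded with cells, treated with compound at one concentration, and incubated for 48 hours before percent growth was determined.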 Active and inactive are the calls of the source. Rule for the calls: active = growth percent below 10; inactive = the rest.
# Tested on: HL-60(TB) leukemia
# Assay: NCI-60 one-dose screen, 48 h (100 = growth as untreated, 0 = no growth, -100 = all killed)
# Details: 10 µM unless noted
row,SMILES,growth
1,OCc1cccnc1,117% (inactive)
2,COC(=O)c1ccc([N+](=O)[O-])c(C)c1,85.5% (inactive)
3,Cc1ccc(-c2nc(N3CCNCC3)c3oc(-c4ccccc4)nc3n2)cc1,-66.6% (active)
4,CC(NC(N)=S)c1ccccc1 (stereo not given),96.7% (inactive)
5,CS(=O)(=O)c1ccc(-c2cc(-c3nnc(SCC(=O)Nc4ccc(C(=O)/C=C/c5ccc(Cl)cc5)cc4)n3-c3ccccc3)c3ccccc3n2)cc1,98.9% (inactive)
6,Cc1cc(C)n2nc(SCC(=O)Nc3sc4c(c3C(N)=O)CCC4)nc2n1,117% (inactive)
7,Cc1cc(OI)c(C(C)C)cc1-c1cc(C(C)C)c(OI)cc1C,106% (inactive)
8,COc1cc(C2CC(c3cccc(Br)c3)=NN2C(C)=O)cc(OC)c1OC (stereo not given),78.2% (inactive)
9,O=C(Nc1ccc(Oc2ccc(Nc3nc4ccccc4s3)cc2)cc1)Nc1ccc(Cl)c(Cl)c1,21.1% (inactive)
10,Nc1nc(-c2cc3ccccc3o2)cc(=O)c(=O)[nH]1,107% (inactive)
11,O=C(O)COCC(=O)O,102% (inactive)
12,CC12CCC3c4ccccc4CCC3(CO1)C2 (stereo not given),87.7% (inactive)
13,COc1ccc(OC)c(Nc2nc(-c3c(C)nc4sccn34)cs2)c1,67.9% (inactive)
14,CC12CCCCC1C(C(N)=O)C(=O)O2 (stereo not given),102% (inactive)
15,O=C(NO)c1ccc(-n2nc(-c3ccccc3)c3ccccc32)cc1,62.4% (inactive)
16,COc1ccc(-c2ccc(NNC(=O)c3ccc(F)cc3)nn2)cc1OC,46.9% (inactive)
17,C=C1[C@@H](O)C[C@H]2C(C)(C)C[C@H](Cl)C[C@]2(C)[C@H]1C[C@H](O)[C@H]1CC(=O)NC1=O,-26% (active)
18,CC(=O)OC(OC(C)=O)C1CCCO1 (stereo not given),147% (inactive)
19,CCN(CC)CCCNc1nc(C)cc(Nc2ccc3nc(C)cc(N)c3c2)n1,106% (inactive)
20,Cc1cc(O)ccc1C1=NN(c2ccc(S(N)(=O)=O)cc2)C(=O)CC1,4.22% (active)

row,SMILES,growth
1,CC(C)(C)c1nc2c(s1)c1nc(N)ncc1c1ccc(NS(=O)(=O)c3c(F)cccc3F)c(F)c12,79.9% (inactive)
2,CN(Cc1cc(Cl)cc(Cl)c1O)Cc1cc(Cl)cc(Cl)c1O,53.1% (inactive)
3,Cc1n[nH]c(C)c1N=Nc1cccc2c1C(=O)c1ccccc1C2=O,96.3% (inactive)
4,O=C1c2c(c3c4ccc(Br)cc4oc3c3[nH]c4ccccc4c23)C(=O)N1O,25% (inactive)
5,Cc1cc(Nc2ccc(Cl)c(Cl)c2)nc(N)n1,62.7% (inactive)
6,O=C(Nc1ccc2cc3ccc(NC(=O)NC4CCCCC4)cc3nc2c1)NC1CCCCC1,99.3% (inactive)
7,CN1CCN(Cc2ccc(NC(=O)c3nc4ccc5[nH]ncc5c4c4c3CCC4)cc2C(F)(F)F)CC1,-59.1% (active)
8,O=C1/C=C/[C@@H](O)[C@@H]2C[C@@H](O)C[C@H]2/C=C/CCCCO1,-22.8% (active)
9,Nc1cc(-c2cccc(OC(F)(F)F)c2)nc2ccc(N3CCCC3)cc12,-35.5% (active) and -28.5% (active) and -11.6% (active)
10,COc1ccc(C2CC(c3cccs3)=NN2c2ccc(S(=O)(=O)NC(=O)Nc3ccc(C)cc3)cc2)cc1 (stereo not given),126% (inactive)
11,CCCCN(CCCC)CC(O)CN(CC)CC (stereo not given),108% (inactive)
12,O=C1c2cccc3cccc(c23)C(=O)N1N1C(=O)c2cccc3c(N4CCOCC4)ccc(c23)C1=O,125% (inactive)
13,COc1ccc2c(c1)nnn1c3ncccc3c(N=O)c21,-39.8% (active)
14,O=C(Nc1ccc(Oc2cccc(F)c2)c(Cl)c1)c1cccnc1,12.1% (inactive)
15,COC(=O)/C(CCC=C(C)C)=C1\[C@@H](OC(C)=O)C[C@@]2(C)[C@H]1CC(=O)N[C@H]1[C@@]3(C)CCNC(=O)[C@@H](C)[C@@H]3CC[C@@]12C,102% (inactive)
16,CC(C)C(C)(C)C(=O)C(C)(C)C(C)(C)C,135% (inactive)
17,C=C1C(=O)O[C@H]2[C@H]1CC/C(COC(=O)CCSCCC(=O)OC/C1=C/CC[C@@]3(C)O[C@H]3[C@H]3OC(=O)C(=C)[C@@H]3CC1)=C\CC[C@@]1(C)O[C@@H]21,-58.2% (active)
18,Cc1cc(C)cc(CCCCCCCCCCCCCCCCCC(=O)O)c1,71% (inactive)
19,CCOC(=O)c1cn2c3c(cc(F)cc3c1=O)C(CC)c1ccccc1C2 (stereo not given),94.9% (inactive)
20,CC(C)(C)NCCC(O)c1cc2c(Cl)cc(Cl)cc2c2cc(C(F)(F)F)ccc12 (stereo not given),-60.9% (active)
